The source of these data is PubChem BioAssay (Tox21).

Test [1] is described as follows: Caspase-3/7 induction in HepG2 cells by small molecules, qHTS assay (AID 1346978). Note: nearly all actives have a fitted effect of over 15% in size. Note: potency is the fitted concentration of half-maximal effect. In a few lines:
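Wild-type HepG2 cells, 2,000/well, settled 5 hr at 37 C and 5% CO2, then compound-treated for 17 hr; caspase-3/7 activity read by luminescent Caspase-Glo 3/7 after 30 min at room temperature.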

Test [2] is described as follows: Caspase-3/7 induction in CHO-K1 cells by small molecules, qHTS cell viability counter screen (AID 1346979). Note: nearly all actives have a fitted effect of over 35% in size. Note: potency is the fitted concentration of half-maximal effect. In a few lines: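 Viability readout by fluorescence (CellTiter-Fluor) on wild-type CHO-K1 cells exposed for 16hr at 37C and 5% CO2 to compounds delivered in DMSO; reagent incubated 1hr before reading.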
On the technique in general: In qHTS, concentration-response curves come from the screen itself.

The nature of test [3]: Caspase-3/7 induction in CHO-K1 cells by small molecules, qHTS assay (AID 1346980). Note: nearly all actives have a fitted effect of over 15% in size. Note: potency is the fitted concentration of half-maximal effect. In a few lines:
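Wild-type CHO-K1 cells exposed to compounds for 17hr at 37 C, 5% CO2. Caspase-3/7 activity then measured by Caspase-Glo 3/7 luminescence after 30min at room temperature.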

A short description of test [4]: Caspase-3/7 induction in HepG2 cells by small molecules, qHTS cell viability counter screen (AID 1346981). Note: nearly all actives have a fitted effect of over 30% in size. Note: potency is the fitted concentration of half-maximal effect. In outline:
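Cell viability is measured as a cytotoxicity counter screen alongside the Caspase-Glo 3/7 readout in identical wells. Wild-type HepG2 cells are treated with test compounds for 16 hr at 37 C before CellTiter-Fluor addition and a 1-hr incubation.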

The target in test [5] is Nuclear receptor subfamily 1 group I member 2 (Homo sapiens) (UniProt O75469). Put plainly: Human pregnane X receptor (PXR) small molecule agonists, qHTS assay (AID 1346982). Note: nearly all actives have a fitted effect of over 35% in size. Note: potency is the fitted concentration of half-maximal effect. In a few lines:
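Cells: HepG2 stably carrying PXR-Luc. Medium held 5% charcoal-stripped FBS. Compounds in DMSO added after 5 hr plating, incubated 24 hr, then luminescence quantified with ONE-Glo.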

Test [6] deals with Acetylcholinesterase (Homo sapiens) (UniProt P22303). Put plainly: Acetylcholinesterase (AChE) small molecule antagonists: colormetric cell-based qHTS assay (AID 1347395; calls by dose curve; note: nearly all actives have a fitted effect of over 30% in size; note: potency is the fitted concentration of half-maximal effect). In a few lines: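 Homogeneous whole-cell format. SH-SY5Y cells seeded overnight, dosed with compound (30 min, 37 C, 5% CO2), then given DTNB/acetylthiocholine cocktail for 90 min at 37 C; colorimetric signal.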
Chain of Acetylcholinesterase (Homo sapiens) (P22303 whole entry, looked up): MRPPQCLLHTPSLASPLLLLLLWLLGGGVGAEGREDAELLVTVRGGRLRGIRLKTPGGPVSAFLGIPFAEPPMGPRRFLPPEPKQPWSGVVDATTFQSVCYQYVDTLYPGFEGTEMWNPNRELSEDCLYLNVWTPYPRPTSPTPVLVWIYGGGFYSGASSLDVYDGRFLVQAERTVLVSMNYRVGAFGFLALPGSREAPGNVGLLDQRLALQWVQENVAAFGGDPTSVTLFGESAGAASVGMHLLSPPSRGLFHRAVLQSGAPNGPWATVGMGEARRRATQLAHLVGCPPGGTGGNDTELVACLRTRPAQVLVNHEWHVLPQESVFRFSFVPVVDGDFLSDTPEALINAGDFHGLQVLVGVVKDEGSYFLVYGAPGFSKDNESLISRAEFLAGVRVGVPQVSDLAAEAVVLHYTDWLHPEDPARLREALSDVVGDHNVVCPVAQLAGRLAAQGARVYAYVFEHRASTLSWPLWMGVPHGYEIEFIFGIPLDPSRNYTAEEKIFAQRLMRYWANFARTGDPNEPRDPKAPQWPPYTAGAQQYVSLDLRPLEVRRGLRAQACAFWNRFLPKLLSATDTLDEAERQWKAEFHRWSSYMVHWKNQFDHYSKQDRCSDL

For test [7] the target is unchanged. Put plainly: Acetylcholinesterase (AChE) small molecule antagonists: enzyme-based qHTS assay (AID 1347397; calls by dose curve; note: nearly all actives have a fitted effect of over 55% in size). As to conditions: Potency: AChE enzyme activity inhibition. In a few lines:
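Colorimetric DTNB read-out of thiocholine released from acetylthiocholine by recombinant human AChE (50 mU/mL as dispensed). Compounds were preincubated 30 min at RT before substrate/DTNB addition, with a 10 min RT reaction.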

Test [8] shares this target. Put plainly: Acetylcholinesterase (AChE) small molecule antagonists: fluorescence cell-based qHTS assay (AID 1347398; calls by dose curve; note: nearly all actives have a fitted effect of over 50% in size; note: potency is the fitted concentration of half-maximal effect). The settings on record: Potency: AChE activity. In outline: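 SH-SY5Y, 2,000 cells/well, attached overnight; cmpd 30 min 37 C; acetylthiocholine/Thiolite Green cocktail 40 min RT; fluorescence Ex/Em 490/520 nm.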
The target is the same in test [9]. Put plainly: Acetylcholinesterase (AChE) small molecule antagonists: enzyme-based qHTS assay with human liver microsomes (AID 1347399; calls by dose curve; note: nearly all actives have a fitted effect of over 60% in size). The settings on record: Potency: qHTS inhibition. In outline: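 Recombinant human AChE (50 mU/mL in the enzyme mix) and human liver microsomes (0.25 mg/mL final) were preincubated with compound and NADPH (0.25 mg/mL final) for 30 min at 37 C. Acetylthiocholine/DTNB was then added; thiocholine was read colorimetrically after 10 min at room temperature.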

Test [10] concerns the target Cytochrome P450 2D6 (Homo sapiens) (UniProt P10635). Put plainly: Cytochrome P450 Family 2 Subfamily D Member 6 (CYP2D6) small molecule antagonists: luciferase reporter qHTS assay (AID 1671196). For activity change, negative = inhibition: series mostly up to about 120 µM. Note: nearly all actives have a fitted effect of over 50% in size. Note: potency is the fitted concentration of half-maximal effect. In outline:
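Enzyme and proluciferin substrate were first combined with test chemical for 10 min at room temperature. Adding NADPH regeneration solution started a 1 h reaction, stopped with luciferin detection reagent and read by luminescence 20 min later.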
On the technique in general: Reporter assays use an easily measured gene product as a stand-in for the process of interest.

The target in test [11] is Cytochrome P450 2C19 (Homo sapiens) (UniProt P33261). Put plainly: Cytochrome P450 Family 2 Subfamily C Member 19 (CYP2C19) small molecule antagonists: luciferase reporter qHTS assay (AID 1671197). For activity change, negative = inhibition: series mostly up to about 120 µM. Note: nearly all actives have a fitted effect of over 65% in size. Note: potency is the fitted concentration of half-maximal effect. In a few lines: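 P450-Glo CYP2C19 screening system; proluciferin substrate; DMSO compound stocks; 10 min RT preincubation; NADPH regeneration, 1 h at 37C; luciferin detection reagent, 20 min RT; luminescence as RLU.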
Chain of Cytochrome P450 2C19 (Homo sapiens) (P33261 whole entry, looked up): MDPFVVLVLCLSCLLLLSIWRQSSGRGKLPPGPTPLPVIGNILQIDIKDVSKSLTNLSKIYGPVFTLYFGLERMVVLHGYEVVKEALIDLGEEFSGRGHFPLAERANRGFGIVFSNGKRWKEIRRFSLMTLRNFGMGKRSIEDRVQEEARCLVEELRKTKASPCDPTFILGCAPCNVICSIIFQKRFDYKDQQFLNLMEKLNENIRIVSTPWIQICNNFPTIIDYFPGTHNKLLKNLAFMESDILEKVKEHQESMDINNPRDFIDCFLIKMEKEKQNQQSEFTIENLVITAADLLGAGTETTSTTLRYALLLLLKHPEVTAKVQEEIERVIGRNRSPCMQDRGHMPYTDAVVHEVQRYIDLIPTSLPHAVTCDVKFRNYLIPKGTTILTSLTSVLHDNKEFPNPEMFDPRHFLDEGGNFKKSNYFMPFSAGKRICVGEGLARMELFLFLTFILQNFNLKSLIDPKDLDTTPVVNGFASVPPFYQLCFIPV

In test [12] the target is Cytochrome P450 1A2 (Homo sapiens) (UniProt P05177). Put plainly: Cytochrome P450 Family 1 Subfamily A Member 2 (CYP1A2) small molecule antagonists: luciferase reporter qHTS assay (AID 1671199). For activity change, negative = inhibition: series mostly up to about 120 µM. Note: nearly all actives have a fitted effect of over 50% in size. Note: potency is the fitted concentration of half-maximal effect. In a few lines:
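Compounds were incubated with CYP1A2 and a luminogenic proluciferin substrate for 10 min at room temperature before the reaction was started with NADPH regeneration solution. After 1 h, detection reagent was added and light output, proportional to CYP activity, was recorded.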

Test [13] has as its target Voltage-gated inwardly rectifying potassium channel KCNH2 (Homo sapiens) (UniProt Q12809). Put plainly: Human Ether-a-go-go-Related Gene (hERG) channel small molecule antagonists: fluorescence cell-based qHTS assay (AID 1671200).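 For activity change, negative = inhibition: hERG-expressing U2OS cells given a thallium stimulus after FluxOR II dye loading; series mostly up to about 77 µM.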 Note: nearly all actives have a fitted effect of over 50% in size. Note: potency is the fitted concentration of half-maximal effect. In outline:
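Thallium served as the potassium surrogate; its influx into dye-loaded U2OS cells carrying the channel was measured by fluorescence over 2 min.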

Test [14] deals with Cytochrome P450 3A4 (Homo sapiens) (UniProt P08684). Put plainly: Cytochrome P450 Family 3 Subfamily A Member 4 (CYP3A4) small molecule antagonists: luciferase reporter qHTS assay (AID 1671201). For activity change, negative = inhibition: series mostly up to about 120 µM. Note: nearly all actives have a fitted effect of over 50% in size. Note: potency is the fitted concentration of half-maximal effect. In outline:
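Relative luminescence units after 20 min with luciferin detection reagent served as read-out. Beforehand, CYP3A4 turned over a proluciferin substrate for 1 h at room temperature with NADPH regeneration, following 10 min compound preincubation.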

The target in test [15] is Cytochrome P450 2C9 (Homo sapiens) (UniProt P11712). Put plainly: Cytochrome P450 Family 2 Subfamily C Member 9 (CYP2C9) small molecule antagonists: luciferase reporter qHTS assay (AID 1671198). For activity change, negative = inhibition: series mostly up to about 120 µM. Note: nearly all actives have a fitted effect of over 50% in size. Note: potency is the fitted concentration of half-maximal effect. In outline: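 P450-Glo proluciferin substrate with CYP2C9 enzyme; 10 min RT preincubation, then NADPH regeneration 1 h at 37C; luciferin detection reagent 20 min RT, luminescence in relative luminescence units.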
Chain of Cytochrome P450 2C9 (Homo sapiens) (P11712 whole entry, looked up): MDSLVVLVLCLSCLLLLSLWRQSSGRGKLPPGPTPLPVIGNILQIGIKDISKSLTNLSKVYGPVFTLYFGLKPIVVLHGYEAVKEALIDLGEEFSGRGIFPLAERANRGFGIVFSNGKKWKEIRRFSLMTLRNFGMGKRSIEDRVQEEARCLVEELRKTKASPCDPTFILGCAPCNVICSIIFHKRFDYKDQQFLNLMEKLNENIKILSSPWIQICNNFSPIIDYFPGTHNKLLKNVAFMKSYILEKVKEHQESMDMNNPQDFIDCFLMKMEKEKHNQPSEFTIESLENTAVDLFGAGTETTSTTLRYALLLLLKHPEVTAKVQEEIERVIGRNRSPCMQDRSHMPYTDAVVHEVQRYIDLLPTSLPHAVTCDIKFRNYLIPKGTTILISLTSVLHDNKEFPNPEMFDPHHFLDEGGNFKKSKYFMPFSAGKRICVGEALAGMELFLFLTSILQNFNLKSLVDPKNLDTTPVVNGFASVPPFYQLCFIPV

The target of test [16] is Nuclear receptor subfamily 1 group I member 2 (Rattus norvegicus) (UniProt Q9R1A7). Put plainly: Rat pregnane X receptor (rPXR) activation by small molecules, qHTS assay (AID 1346983). Note: nearly all actives have a fitted effect of over 20% in size. As to conditions: rPXR luciferase reporter cells, One-Glo luminescence, 24 h; max activation: stronger effect = higher value. In a few lines: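 Cell-based rPXR activation assay: rPXR cells, 2,000 per well, rested 5hr at 37 C, then exposed to compounds in DMSO for 24 hr at 37 C. Luciferase activity read by One-Glo luminescence after 30 min at room temperature.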

Test [17] deals with Nuclear receptor subfamily 1 group I member 2 (Homo sapiens) (UniProt O75469). Put plainly: CYP3A4 induction through human pregnane X receptor (PXR) by small molecules, qHTS assay (AID 1346984). Note: nearly all actives have a fitted effect of over 40% in size. In a few lines:
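Quantitative HTS in DPX-2 cells, i.e. HepG2 transfected with PXR response element and CYP3A4-promoter luciferase. Compounds in DMSO incubated 24hr at 37C; then P450-Glo CYP3A4 substrate, 3uM final, 3hr; One-Glo luminescence.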

Values joined by “and” are separate entries in the source; they are usually repeats but may differ in a detail not shown here. Equal values may be shown once. Inconclusive results are not listed. Some structures have more than one record in an assay (separate samples or runs), and their calls can disagree. Active and inactive are the calls of the source. Unless noted, calls come from the whole dose curve; as a rule, active = well fitted curve in the direction sought with a large enough effect in the repeat runs; inconclusive = weak or mixed curves; inactive = no such curve, though single readings can be large; an effect the other way counts as inactive or inconclusive.
% is set by controls: 0 for no effect and ±100 for the full control effect.

Chain of Cytochrome P450 1A2 (Homo sapiens) (P05177 whole entry, looked up): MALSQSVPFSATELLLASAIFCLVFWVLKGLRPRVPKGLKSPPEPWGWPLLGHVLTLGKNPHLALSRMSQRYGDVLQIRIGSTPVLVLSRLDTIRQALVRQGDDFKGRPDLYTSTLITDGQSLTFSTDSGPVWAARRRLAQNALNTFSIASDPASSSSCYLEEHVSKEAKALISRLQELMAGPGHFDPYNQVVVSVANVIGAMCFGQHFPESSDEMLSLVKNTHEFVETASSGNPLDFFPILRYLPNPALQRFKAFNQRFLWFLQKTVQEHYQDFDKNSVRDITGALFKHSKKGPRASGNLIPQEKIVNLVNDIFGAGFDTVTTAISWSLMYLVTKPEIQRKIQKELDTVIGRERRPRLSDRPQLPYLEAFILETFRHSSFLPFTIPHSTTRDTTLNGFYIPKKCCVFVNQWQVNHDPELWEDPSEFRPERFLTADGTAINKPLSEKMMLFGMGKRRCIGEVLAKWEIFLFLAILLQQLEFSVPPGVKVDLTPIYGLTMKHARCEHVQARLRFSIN
Chain of Cytochrome P450 2D6 (Homo sapiens) (P10635 whole entry, looked up): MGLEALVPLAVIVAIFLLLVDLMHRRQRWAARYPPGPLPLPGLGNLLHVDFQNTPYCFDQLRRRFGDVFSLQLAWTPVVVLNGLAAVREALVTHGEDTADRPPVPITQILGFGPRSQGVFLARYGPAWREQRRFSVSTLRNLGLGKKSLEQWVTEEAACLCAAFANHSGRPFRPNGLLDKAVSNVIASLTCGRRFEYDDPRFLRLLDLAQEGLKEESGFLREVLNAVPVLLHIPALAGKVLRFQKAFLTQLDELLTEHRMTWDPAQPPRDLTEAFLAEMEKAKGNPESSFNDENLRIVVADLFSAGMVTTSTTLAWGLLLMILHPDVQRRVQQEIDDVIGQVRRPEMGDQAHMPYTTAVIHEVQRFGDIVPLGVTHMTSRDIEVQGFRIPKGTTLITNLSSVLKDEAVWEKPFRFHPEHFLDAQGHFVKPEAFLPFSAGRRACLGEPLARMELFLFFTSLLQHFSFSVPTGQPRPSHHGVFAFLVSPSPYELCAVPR
Chain of Cytochrome P450 3A4 (Homo sapiens) (P08684 whole entry, looked up): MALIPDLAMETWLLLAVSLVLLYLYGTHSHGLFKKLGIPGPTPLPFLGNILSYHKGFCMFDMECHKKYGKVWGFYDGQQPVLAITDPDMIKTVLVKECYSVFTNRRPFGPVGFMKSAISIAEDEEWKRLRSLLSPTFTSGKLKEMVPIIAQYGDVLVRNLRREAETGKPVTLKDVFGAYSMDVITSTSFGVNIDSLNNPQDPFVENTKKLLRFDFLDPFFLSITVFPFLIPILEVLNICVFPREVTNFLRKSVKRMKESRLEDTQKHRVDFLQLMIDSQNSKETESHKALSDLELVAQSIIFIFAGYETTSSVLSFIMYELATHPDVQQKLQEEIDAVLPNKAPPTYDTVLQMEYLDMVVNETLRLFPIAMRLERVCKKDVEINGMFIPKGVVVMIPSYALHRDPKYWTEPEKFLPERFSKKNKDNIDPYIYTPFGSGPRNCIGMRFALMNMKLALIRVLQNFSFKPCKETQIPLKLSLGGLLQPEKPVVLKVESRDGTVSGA
Chain of Nuclear receptor subfamily 1 group I member 2 (Homo sapiens) (O75469 whole entry, looked up): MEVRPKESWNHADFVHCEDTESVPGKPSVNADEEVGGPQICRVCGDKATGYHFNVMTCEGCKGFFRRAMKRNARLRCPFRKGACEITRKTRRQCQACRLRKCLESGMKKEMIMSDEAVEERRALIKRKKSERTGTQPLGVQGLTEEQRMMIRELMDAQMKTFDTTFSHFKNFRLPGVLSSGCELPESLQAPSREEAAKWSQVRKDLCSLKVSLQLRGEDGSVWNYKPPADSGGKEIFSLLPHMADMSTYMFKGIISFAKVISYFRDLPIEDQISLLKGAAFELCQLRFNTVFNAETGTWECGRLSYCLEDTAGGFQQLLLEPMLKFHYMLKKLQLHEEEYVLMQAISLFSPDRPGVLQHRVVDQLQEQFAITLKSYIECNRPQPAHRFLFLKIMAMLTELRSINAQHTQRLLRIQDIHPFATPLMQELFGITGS
Chain of Voltage-gated inwardly rectifying potassium channel KCNH2 (Homo sapiens) (Q12809 whole entry, looked up): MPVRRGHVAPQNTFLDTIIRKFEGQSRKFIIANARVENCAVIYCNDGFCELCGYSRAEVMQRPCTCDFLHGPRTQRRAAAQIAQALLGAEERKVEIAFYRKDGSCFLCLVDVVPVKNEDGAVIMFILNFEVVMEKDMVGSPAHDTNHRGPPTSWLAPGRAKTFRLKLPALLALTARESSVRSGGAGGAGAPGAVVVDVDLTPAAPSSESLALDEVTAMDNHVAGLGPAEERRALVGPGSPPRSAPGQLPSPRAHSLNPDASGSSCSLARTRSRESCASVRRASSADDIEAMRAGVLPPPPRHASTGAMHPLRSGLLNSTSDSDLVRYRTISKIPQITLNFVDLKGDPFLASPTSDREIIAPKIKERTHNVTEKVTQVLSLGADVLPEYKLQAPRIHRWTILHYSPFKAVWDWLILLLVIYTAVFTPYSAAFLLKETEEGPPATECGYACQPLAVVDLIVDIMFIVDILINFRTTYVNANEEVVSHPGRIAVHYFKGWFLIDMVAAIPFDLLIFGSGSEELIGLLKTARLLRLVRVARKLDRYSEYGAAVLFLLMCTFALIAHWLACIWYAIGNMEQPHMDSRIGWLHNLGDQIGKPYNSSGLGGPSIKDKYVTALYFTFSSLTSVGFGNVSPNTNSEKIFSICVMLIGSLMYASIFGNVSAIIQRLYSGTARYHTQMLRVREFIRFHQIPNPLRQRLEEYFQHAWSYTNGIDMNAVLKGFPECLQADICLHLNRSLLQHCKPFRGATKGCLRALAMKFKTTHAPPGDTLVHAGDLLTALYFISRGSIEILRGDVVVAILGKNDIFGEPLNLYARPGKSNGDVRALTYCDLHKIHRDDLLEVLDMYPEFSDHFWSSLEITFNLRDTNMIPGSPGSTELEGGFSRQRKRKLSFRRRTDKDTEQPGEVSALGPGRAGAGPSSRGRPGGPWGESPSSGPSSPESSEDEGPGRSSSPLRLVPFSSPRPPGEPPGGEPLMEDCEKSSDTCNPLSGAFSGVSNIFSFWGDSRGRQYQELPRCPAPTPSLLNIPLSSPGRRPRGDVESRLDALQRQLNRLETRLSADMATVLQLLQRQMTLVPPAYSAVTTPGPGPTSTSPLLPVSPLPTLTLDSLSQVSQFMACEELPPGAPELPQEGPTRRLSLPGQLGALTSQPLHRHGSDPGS

Take `CCC[CH2][Sn]([CH2]CCC)([CH2]CCC)[O][Sn]([CH2]CCC)([CH2]CCC)[CH2]CCC`: the Potency is 2.38 µM (active) in [1]; 336 nM (active) in test [2]; 671 nM (active) in test [3]; 1.34 µM (active) in [4]; 238 nM (active) in test [5]; 155 nM (active) in test [10]. For the same compound, the results for the Potency in test [11] and in test [13] were 981 nM (active) and 1.7 µM (active), respectively. Besides, the activity, negative = inhibition in [6] is -0.727% [at 10.5 µM] (inactive). Moreover, the activity change, negative = inhibition in test [7] was -1.88% [at 10.5 µM] (inactive); in test [8], 2.81% [at 10.5 µM] (inactive); in test [9], 0.495% [at 10.5 µM] (inactive); in test [12], -6.75% [at 10.5 µM] (inactive); in test [14], -17.7% [at 10.5 µM] (inactive).

Take `CC(C)N(C(=O)CCl)c1ccccc1`: the Potency entry in test [1], in [3], in [7], in [9], in [10] and in test [12] was “inactive” each time. The Potency result in [13] and in test [14] was “inactive” throughout. Further, the Potency in test [2] is 24.3 µM (active) and 27.3 µM (active); in [4] it was 54.5 µM (active); in test [5], 48.6 µM (active) and inactive; in test [6], 63.3 µM (active); in test [8], 20 µM (active); in test [11], 39900 nM (active).

`CN(C)CCc1c[nH]c2ccccc12`: the Potency result in test [1], in test [2], in test [3], in [4], in [5] and in [6] was “inactive” in each case. In addition, the Potency result in test [7], in test [8], in test [9], in [11], in test [15] and in test [12] was “inactive” each time. In addition, the Potency entry in test [13] and in [14] was “inactive” each time. Also, the Potency in [10] was 39600 nM (active).

In the case of `CN(C)C(=S)SSC(=S)N(C)C`, the Potency in [1] is 851 nM (active) and 864 nM (active) and 668 nM (active); in [2], 240 nM (active) and 344 nM (active) and 298 nM (active); in [4], 26.9 µM (active) and 19.3 µM (active) and 15 µM (active); in [6], 78.5 µM (active) and inactive; in test [8], 35.1 µM (active) and 39.9 µM (active) and 21.9 µM (active); in test [15] it was 9.89 µM (active) and 6.33 µM (active) and 2.19 µM (active). The Potency in [12] was 3.94 µM (active) and 4.48 µM (active) and 2.75 µM (active); in [13] it was 43 µM (active) and 49 µM (active); in test [14], 39400 nM (active). Moreover, the Potency entry in test [3], in test [5], in test [17] and in [9] was “inactive” in each case. The max activation in test [16] was -13.9% (inactive).

As for `CC(Cc1ccc(O)cc1)NCC(O)c1cc(O)cc(O)c1` (stereo not drawn), the Potency entry in test [1], in test [2], in test [3], in test [4], in test [5] and in [17] was “inactive” throughout. The Potency result in test [11], in test [15], in test [12], in [13] and in test [14] was “inactive” in each case. Moreover, the max activation in test [16] was -1.7% (inactive). In addition, the Potency in [10] is 9770 nM (active).

`C=CC(=O)[O][Sn]([CH2]CCC)([CH2]CCC)[CH2]CCC`: the Potency is 2.43 µM (active) in test [1]; 686 nM (active) in [2]; 1220 nM (active) in [3]; 3.86 µM (active) in test [4]; 172 nM (active) in test [5]; 1260 nM (active) in test [10]. Moreover, the Potency in test [11] was 894 nM (active); in [15], 12.6 µM (active); in test [13] it was 6.16 µM (active); in [14], 25200 nM (active). Also, the Potency entry in [6], in [7], in [8] and in test [9] was “inactive” in each case.

Consider `BrCCCBr`, for which the Potency entry in test [1], in test [2], in test [3], in test [4], in test [5] and in [6] was “inactive” each time. The Potency entry in test [7], in [8], in [9], in test [10], in test [11] and in test [15] was “inactive” throughout. For the same compound, the Potency entry in test [13] and in test [14] was “inactive” in each case.
